Assay outcomes as filed in PubChem BioAssay.
TRHR PAM = allosteric enhancers of human TRH receptor. P34981. TRHR cells, fluo-8 calcium fluorescence, EC20 TRH enhancement. enhancement, % at 2 µM. 360,000 compounds, 0.66% hits; in the data active = enhancement above about 30%
Target sequence (P34981 whole entry, looked up): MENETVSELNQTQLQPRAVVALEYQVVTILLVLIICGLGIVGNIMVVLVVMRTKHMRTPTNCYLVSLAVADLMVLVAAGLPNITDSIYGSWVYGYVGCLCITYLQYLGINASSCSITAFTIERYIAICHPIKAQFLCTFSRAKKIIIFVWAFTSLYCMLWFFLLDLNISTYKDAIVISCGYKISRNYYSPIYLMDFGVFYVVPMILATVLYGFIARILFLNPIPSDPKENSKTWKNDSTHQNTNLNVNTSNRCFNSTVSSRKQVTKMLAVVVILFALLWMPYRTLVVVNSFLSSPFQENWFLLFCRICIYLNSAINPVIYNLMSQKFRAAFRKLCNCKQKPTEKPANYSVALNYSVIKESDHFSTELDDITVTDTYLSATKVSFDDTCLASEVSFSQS
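Enhancer read-out: after compound pinning and an initial kinetic agonist-mode read, an EC20 of TRH (10 nM final) was injected and fluo-8 calcium signal (Ex 480/Em 530) followed at 1 s/cycle for 100 cycles in TRHR-expressing cells.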
D1 antagonist = antagonists of human D1 dopamine receptor | HEK293 TREx D1 cells, calcium flux, dopamine EC80; active compounds read low | activity change, negative = inhibition, % at 10 µM | 360,000 compounds, 3.2% hits; in the data active = activity change below about -30%
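Kinetic fluorescence of a calcium dye serves as the read-out. D1-expressing Hek293 Trex cells, induced overnight at 30 C, are exposed to compound for 180 s before an EC80 dopamine addition, then read 180 s further.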
TRHR agonist = TRH receptor (human) agonism | TRHR cells, calcium flux fluo-8, FDSS agonist mode | AID 493084 | P34981 | 360,000 compounds, 0.18% hits | activation, % at 2 µM
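Agonist-mode FDSS calcium read (Ex 480/Em 530, 1 s cycles) in 1536-well TRHR cells with fluo-8 dye, after 10-cycle baseline and 23 nL compound addition; TRH at EC20 (10 nM final) added afterwards for the enhancer phase.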
D1 PAM = potentiators of human D1 dopamine receptor. 360,000 compounds, 0.036% hits. HEK293 TREx D1 cells, calcium flux, dopamine EC20 potentiation. potentiation, % at 10 µM; in the data active = potentiation above about 30%
D1 agonist = agonists of human D1 dopamine receptor | HEK293 T-REx D1 cells, calcium flux, agonist mode | activation, % at 2 µM | 360,000 compounds, 1% hits
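Agonism was scored from calcium flux recorded over 180 s (1 read/s) after pintool compound addition, following a 10-cycle baseline. Cells were inducible force-coupled HEK293 TREx D1, plated overnight at 30 C and loaded with no-wash calcium dye.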
A number is an active result; – = inactive. Only some compounds are listed: those with a hit (about 4.7% of all), similar ones and a draw of the others. Rule as the data show it, unless noted: active = activation above about 30%; inactive = the rest.

SMILES	TRHR PAM	D1 antagonist	TRHR agonist	D1 PAM	D1 agonist
COc1ccc(OCCNS(=O)(=O)c2ccc3oc4ccccc4c3c2)cc1	–	–	–	–	–
CCN1CCN(CCCOc2ccc(Cl)cc2Br)CC1	–	–	–	–	59
Cc1ccc(C2C(C(=O)c3cccs3)=C(O)C(=O)N2c2nnc(C)s2)cc1 (stereo not given)	–	–	55.6	–	140.8
COc1ccc(S(=O)(=O)NC2CC(=O)N(c3ccccc3)C2)cc1C (stereo not given)	–	-54	–	–	–
COc1ccc2cc(C(=O)NCc3ccccc3CN3CCCC3)ccc2c1	–	-64	–	–	–
S=C(NCc1ccco1)N1CCN(c2ccc(Cl)cc2)CC1	40	–	–	–	–
CN1CCN(/N=C/c2ccc(Br)cc2)CC1	–	-33.3	–	–	–
CCOC(=O)N1CCC(Nc2c(OCC)c(=O)c2=O)CC1	–	-34	–	–	–
CCCc1cc(N2CCN(c3ccc(OC)cc3)CC2)n2cnnc2n1	–	-33.5	–	–	–
CCOc1ccc(CCNS(=O)(=O)c2cc(Br)cc3c2N(C(C)=O)CC3)cc1OCC	–	–	–	–	–
CCOC(=O)c1c(N)n(-c2ccc(Cl)c(Cl)c2)c2nc3ccccc3nc12	–	–	–	–	–
COc1ccccc1NC(=O)C1CCCN(S(=O)(=O)c2ccccc2)C1 (stereo not given)	–	-30.9	–	–	–
CCOC(=O)COc1ccccc1/C=C\[N+](=O)[O-]	–	-86	–	–	–
Cn1nc(C(=O)NCc2ccccc2)c2ccccc2c1=O	–	–	–	–	–
Cc1cccc(NC(=O)COC(=O)Cc2c[nH]c3ccccc23)c1C	–	-32	–	–	–
Cc1onc(-c2ccccc2)c1C(=O)N1CCN(C(=O)c2ccco2)CC1	30.1	–	–	–	–
CCN(CC)S(=O)(=O)c1ccc2nc(NC(=O)c3cncc(Br)c3)sc2c1	–	–	–	–	31
CN(C(=O)CSc1nc2ccccc2n1CC(=O)N(C)c1ccc(F)cc1)c1ccccc1	–	–	–	–	–
COC(=O)c1ccc(C(=O)OC)c(NC(=O)c2ccc(-c3ccccc3)s2)c1	–	–	–	–	–
Cc1cc(C)c(C)c(S(=O)(=O)Nc2cccc(-n3cnnn3)c2)c1C	–	-33	–	–	–
CCOC(=O)c1cc(-c2ccccc2)n(CC(=O)Nc2cc(Cl)c(OC)cc2OC)c1C	–	–	–	–	–
Cc1ccc(NC(=O)CSc2nc(=O)n3cc(C)ccc3n2)c(C)c1	–	-35.2	–	–	–
CN1CCN(CCCNC(=O)c2ccc(NC(=O)C3=CSCCO3)cc2)CC1	–	–	–	–	–
Cc1nc(C(=O)NCc2ccccc2)sc1C1(C)CC(c2ccccc2)=NO1 (stereo not given)	–	–	–	–	39.3
Cc1ccc(-n2ncc3c(NCCCn4ccnc4)ncnc32)cc1C	–	-59.9	–	–	–
SMILES	TRHR PAM	D1 antagonist	TRHR agonist	D1 PAM	D1 agonist
Cc1ccc(CN2CCC(CNC(=O)c3ccc(NC(=O)C4=CSCCO4)cc3)CC2)cc1	–	-30.0	–	–	–
CCCn1ncc(CN2CCN(Cc3ccc(C)o3)C(CCO)C2)c1C (stereo not given)	–	–	–	–	–
CC(C)Cc1ccc(C(C)NC(=O)c2ccc(=O)[nH]c2)cc1 (stereo not given)	–	–	–	–	49
Cc1ccn2c(Nc3c(C)cccc3C)c(-c3ccc(Cl)s3)nc2c1	–	–	–	–	34
Cc1cc2c(s1)c1cnn(Cc3ccccc3F)c(=O)c1n2C(C)C	–	–	–	–	–
COc1ccc(OC)c(N/C(N)=N/c2nc(C)cc(C)n2)c1	–	–	–	–	–
CCOC(=O)C1=C(CN2CCC(C(=O)OCC)CC2)NC(=O)NC1c1ccc(Cl)cc1 (stereo not given)	–	–	–	–	–
O=C(c1cc2sccc2n1Cc1ccccc1)N1CCCc2ccccc21	–	–	–	–	–
O=S1(=O)c2ccccc2N(Cc2ccccc2Cl)c2ccccc21	–	–	–	–	–
CCCCCCSc1ccc([C@H]2N[C@@](C)(C(=O)OC)[C@H]3C(=O)N(CC)C(=O)[C@@H]23)cc1	–	–	–	–	–
CCC(=O)NC(=S)Nc1ccc(NC(=O)c2cccc([N+](=O)[O-])c2C)cc1	–	-39.8	–	–	–
O=C(COC(=O)Cc1ccc(Cl)cc1)NCc1ccc2c(c1)OCO2	–	–	–	–	–
Cc1ccc2nc(-c3ccc(Cl)c(NC(=O)c4ccc5c(c4)OCCO5)c3)oc2c1	–	–	–	–	–
Cc1cc(Cl)nc(-n2nc(C)cc2C)n1	–	-41.8	–	–	–
COc1cc(Cl)c(C)cc1NC(=O)Cn1cnc2sc(C)c(S(=O)(=O)N3CCCCC3)c2c1=O	–	–	–	–	–
Cc1ccc(NC(=O)c2cc([N+](=O)[O-])ccc2N2CCOCC2)cc1C	–	-30	–	–	–
O=C(NCc1ccc(Cl)cc1)C1CCN(S(=O)(=O)Cc2ccccc2)CC1	–	–	–	–	–
COc1ccc(CNC(=O)c2ccc3nc(CCc4ccccc4)oc3c2)cc1OC	–	–	–	–	–
COc1cccc(-c2ccc(NC(=O)C3CCCN(Cc4cnn(C)c4)C3)cc2)c1 (stereo not given)	–	–	–	–	32.5
CC(NC(=O)c1cc(Br)ccc1Cl)c1ccccc1 (stereo not given)	–	-45.7	–	–	–
Nc1cccc(-c2cn3ccsc3n2)c1	–	–	–	–	–
Cc1ccc(Cn2ncc3c4sc(C)cc4n(C)c3c2=O)cc1	–	–	–	–	–
CCCCCc1cc(=O)oc2c(C(CCN3CCCC3)c3ccc(N(C)C)cc3)c(OC)cc(OC)c12 (stereo not given)	–	–	–	–	–
CC1=C(C(=O)OC2CCCC2)C(c2cccc(Cl)c2Cl)CC(=O)N1 (stereo not given)	–	–	–	–	–
CCOc1ccccc1CNC(=O)Cn1nc(N2CCN(c3ccccc3)CC2)ccc1=O	–	–	–	–	–
SMILES	TRHR PAM	D1 antagonist	TRHR agonist	D1 PAM	D1 agonist
CC1Cc2cc(S(=O)(=O)NCc3ccccc3Cl)ccc2N1C(=O)C1CCC1 (stereo not given)	–	-80	–	–	–
CCc1ccccc1NC(=O)Nc1cc(C(=O)NCc2ccc(OC)cc2)ccc1N1CCCC1	–	–	–	–	–
CNC(=O)c1c(NC(=O)c2nc(SCc3ccc(C)cc3)ncc2Cl)sc2c1CCCC2	–	–	–	–	–
O=C(CNC(=O)c1ccccc1)NCC(=O)OCC(=O)c1ccc(F)cc1	–	–	–	–	–
Cc1c(C(=O)NCc2ccccc2CN2CCCC2)oc2ccccc12	–	-43	–	–	–
CCc1ccc(-c2cc(C)no2)cc1S(=O)(=O)N1CCC(C)CC1	–	–	–	–	–
